This is a sample that favours compounds with a hit; in the whole collection about 21% have one here.
NS1 inh: qHTS Assay for Inhibitors of Influenza NS1 Protein Function; Potency, µM (series often up to 46.1 µM), without a hit: top-dose activity, positive = more growth; 270,000 compounds, 0.4% hits; calls by dose curve; further: potency means the concentration at half of the fitted maximal effect; actives are rising curves; nearly all actives have a fitted effect of over 50% in size
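Recovery from NS1-induced slow growth read by OD600 in budding yeast switched to galactose assay medium (pH 6.0, -URA) at 1:100 dilution. Compound 23 nl per well; the matching strain lacking NS1 serves as control.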
Pf growth 96h: Primary qHTS for delayed death inhibitors of the malarial parasite plastid, 96 hour incubation; P. falciparum luciferase reporter growth, 96 h; Potency, µM (titrated, usually from 28.7 µM), without a hit: at the top dose activity change, negative = inhibition, usual class: inhibitors; 320,000 compounds, 6.9% hits; further: potency means the concentration at half of the fitted maximal effect; on the % scale 0 is the no-effect control and ±100 the full control effect
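P. falciparum expressing integrated firefly luciferase grown in erythrocytes (2% hematocrit, 0.05% parasitemia final) with compounds for 96 hours at 37 C, 5% CO2. Growth inhibition read as loss of luminescence after adding luciferase detection reagent.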
Sm TGR block: qHTS Assay for the Inhibitors of Schistosoma Mansoni Peroxiredoxins; Schistosoma mansoni thioredoxin glutathione reductase (TGR), Q962Y6; purified TGR, DTNB reduction, TNB absorbance 405 nm; Potency, µM (series often up to 114 µM), for inactives: top-dose activity change, negative = inhibition, actives largely listed as inhibitors; 360,000 compounds, 3% hits; further: potency means the concentration at half of the fitted maximal effect; on the % scale 0 is the no-effect control and ±100 the full control effect; nearly all actives have a fitted effect of over 60% in size
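TGR 20 nM + NADPH 100 uM (dispensed conc.), cpd preinc 15 min RT; start with NADPH (500 uM addition) then DTNB (15 mM addition). Kinetic TNB absorbance, 405 nm filter. Four-parameter Hill fit across titration.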
CHX counter: Cycloheximide Counterscreen for Small Molecule Inhibitors of Shiga Toxin | cell reporter, cycloheximide protein synthesis inhibition counterscreen | max response, % | 300,000 compounds, 12% hits | AID 2314, 2010; in the data active means max response mostly above about 13%, no sharp cut-off; inactive means mostly below about 14%; further: read at 38.3 µM for the half of the compounds with a filed dose; 0% is about no effect
Shiga inhibitor: A qHTS for Small Molecule Inhibitors of Shiga Toxin; Vero cells, Shiga toxin protein synthesis inhibition reporter; inhibition, % at 38.7 µM; 290,000 compounds, 9.2% hits; AID 2315, 2010; in the data active means inhibition mostly above about 28%, no sharp cut-off; inactive means mostly below about 43%; further: 0% is about no effect
Pf growth 48h: Primary qHTS for delayed death inhibitors of the malarial parasite plastid, 48 hour incubation. Potency, µM (series often up to 28.7 µM), without a hit: top-dose activity change, negative = inhibition, most hits filed as inhibitors. AID 504832, 2011. P. falciparum luciferase growth in erythrocytes, 48 h. 310,000 compounds, 5.9% hits; further: potency means the concentration at half of the fitted maximal effect; on the % scale 0 is the no-effect control and ±100 the full control effect
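Cell-based growth assay: transgenic P. falciparum expressing firefly luciferase, cultured in red cells within RPMI 1640 containing 0.5% w/v Albumax, 24 mM bicarbonate and gentamycin. A drop in luciferase activity indicates inhibition.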
An asterisk follows results filed as active; i = inactive; ? = inconclusive; nt = no result given; + = active, no number; [ ] = another dose, or the depositor's remark. Unless noted, the call rests on the fitted dose curve; in most records, active means well fitted curve in the direction sought with a large enough effect; inconclusive means small, poorly fitted or top-dose-only effect, or another doubt; inactive means no such curve, though single readings can be large; an effect the other way counts as inactive or inconclusive.

SMILES	NS1 inh	Pf growth 96h	Sm TGR block	CHX counter	Shiga inhibitor	Pf growth 48h
Cc1ccccc1-c1nnc(CN2CCN(c3cccc(C)c3C)CC2)o1	nt	nt	3%	nt	nt	nt
N/C(=N\OC(=O)CSc1ccccc1)c1ccccn1	-1%	?	-1%	79*	99*	90%
NC(=O)CSc1nc2c(sc(=S)n2-c2ccccc2)c(=O)[nH]1	4%	17%	2%	7	-5	9%
O=C(CCNS(=O)(=O)c1ccc2c(c1)CCC(=O)N2)NCc1ccc2c(c1)OCO2	4%	-10%	-3%	-3	-7	9%
O=C(/C=C/c1cccnc1)c1ccc(F)c(F)c1	-11%	3%	28µM*	-3	16	9%
O=C(COC(=O)c1ccccc1Br)NCCc1ccc(F)cc1	-1%	17%	-1%	31*	-9	15%
Cc1nn(-c2ccccc2)c(OC(=O)C(C)(C)C)c1Sc1ccccc1	nt	nt	5%	nt	nt	nt
Cc1cccc2nc3c(nc12)CCCC3	2%	21%	-5%	-2	-15	4%
COc1cc(SC)ccc1C(=O)OC(C)C(=O)NC1CCCC1 (stereo unspecified)	16%	3%	6%	5	13	-3%
CC(C)(C)C1CCC2(CC1)SCC(=O)N2c1ccccc1 (stereo unspecified)	?	95%	18%	1	-3	12µM*
Cn1c(Cc2ccc3c(c2)OCO3)nnc1SCC(=O)N1CCc2ccccc2C1	0%	5%	45µM*	0	-7	-15%
CCc1nnc(NC(=O)c2cc(=O)c3cc(C)ccc3o2)s1	nt	nt	9%	nt	nt	nt
CCOC(=O)N1CCC(NC(=O)CCC(=O)c2ccccc2)CC1	-5%	8.3µM*	-2%	-2	-8	-9%
O=S(=O)(c1cccc(-c2nnc3n2CCCCC3)c1)N1CCCC1	nt	2%	0%	7	14	-2%
COc1ccccc1C(=O)Nc1ccc(C(=O)O)cc1	-7%	nt	2%	-3	-7	-5%
CC(Cc1ccccc1)N/C=C1\CC(=O)NC1=O (stereo unspecified)	13%	?	0%	1	-6	4%
COC(=O)C1=C(C)N(Cc2ccccc2)C(=NCCc2c[nH]c3ccccc23)N[C@H]1c1ccccc1	15%	8.3µM*	-4%	-3	-2	?
CC(C)CC(NC(=O)CCl)c1ccccc1 (stereo unspecified)	7%	?	40µM*	1	16	-11%
CC(=O)Nc1ccc(Oc2nc(-c3ccccn3)nc3ccccc23)cc1	-4%	12µM*	2%	58*	54*	?
COc1cc(C2=NOC(C(=O)Nc3ccc4c(c3)OCO4)C2)cc(OC)c1OC (stereo unspecified)	-12%	13%	-10%	18*	25	2.9µM*
CCOC(=O)c1ccc(NCc2nc3ccccc3[nH]2)cc1	-10%	0%	-3%	53*	73*	16%
COc1ccc(/C=C/C(=O)N(C)C2CCCCC2)cc1Br	3%	0%	nt	26*	78*	-9%
O=C(/C=C/c1ccc(Cl)c(Cl)c1)N1CCc2ccccc21	2%	-19%	-7%	24*	+	64%
O=C(NC1CC1)c1ccc(Cl)c(S(=O)(=O)N2CCOCC2)c1	5%	0%	-4%	-2	-9	?
O=C(Cc1ccccc1)Nc1ccc2oc(-c3ccncc3)nc2c1	-1%	-11%[5.75 µM]	-1%	15	33	-5%
SMILES	NS1 inh	Pf growth 96h	Sm TGR block	CHX counter	Shiga inhibitor	Pf growth 48h
Cc1nn(-c2ccc(F)cc2)c(Cl)c1/C=C(\CCC(=O)O)c1nc2ccccc2s1	-9%	1%	9%	-4	-11	1%
O=C(CCSc1ccccc1)NNC(=O)c1ccccc1F	nt	41%	?	nt	nt	27%
CCc1ccc(CNC(=O)c2ccc(NC(=O)N3CCSc4ncccc43)cc2)cc1	nt	nt	-5%	nt	nt	nt
Cc1cccc(N2CCN(C(=O)c3ccc(CS(=O)Cc4cccc(Cl)c4)o3)CC2)c1C (stereo unspecified)	11%	?	40µM*	-3	-6	4%
Cc1ccc(-c2c(C(=O)N/N=C/c3ccc(C)o3)nnn2-c2nonc2N)cc1	15%	2.3µM*	?	-6	-5	?
Cc1ccc(S(=O)(=O)Nc2ccc(C(=O)N3CCOCC3)cc2)cc1	2%	?	15%	-6	-1	15%
COc1ccc(NC(=O)c2ccc3c(c2)C(=O)N(CC2CCCO2)C3=O)cc1 (stereo unspecified)	3%	?	-10%	-2	21	12%
O=C(NCCCc1ccccc1)c1cccs1	-13%	39%	-12%	34*	55*	27%
O=C(C1CC(=O)N(C2CCCC2)C1)N1CCN(c2cccc(Cl)c2)CC1 (stereo unspecified)	1%	2%	0%	-4	-7	?
O=C1NC(Cc2ccccc2)c2nc3cc(F)ccc3c(=O)n2-c2cc(Cl)ccc21 (stereo unspecified)	nt	13%	-9%	nt	nt	-6%
COc1ccc(C2c3c(ncn(CCCO)c3=N)Oc3ccc4ccccc4c32)cc1OC (stereo unspecified)	10%	1.7µM*	4%	1	-9	13µM*
CS(=O)(=O)c1ccc(C(=O)Nc2ccc(N3CCCCC3)cc2)c(Cl)c1	nt	?	-8%	15	-5	225%
CCOc1ccccc1NC(=O)CSc1ccc(-c2ccco2)nn1	-4%	?	18µM*	-1	-5	-14%
CCOC(=O)N1CCC(NC(=O)CS(=O)(=O)Cc2nc(-c3ccccc3C)oc2C)CC1	-34%	?	45µM*	-7	-16	-4%
Clc1ccc(N2N=C(c3cccs3)CC2c2ccco2)cc1 (stereo unspecified)	2%	2.6µM*	-22%	37*	7	39%
Cc1nc(SCC(=O)NC(=O)NCCC(C)C)c2c(-c3cccs3)csc2n1	-1%	?	7%	1	13	12µM*
CC(CC(=O)Nc1nnc(C(C)(C)C)s1)c1ccccc1 (stereo unspecified)	7%	20%	-23%	-2	-8	0%
COc1cccc(CNC(=O)C(NS(=O)(=O)c2cccs2)C(C)C)c1 (stereo unspecified)	nt	nt	3%	nt	nt	nt
COc1ccc(NC(=O)C(Cc2c[nH]c3ccccc23)NC(=O)OC(C)(C)C)cc1 (stereo unspecified)	nt	nt	-9%	nt	nt	nt
CCOC(=O)c1ccc(Nc2c(-c3cccc(O)c3)nc3nc[nH]n23)cc1	nt	nt	4%	nt	nt	nt
CC(C)Cn1c(CN(C)Cc2ccccc2)nc2c1c(=O)n(C)c(=O)n2C	-13%	-28%	5%	-4	-8	-15%
Cc1cc(OC(C)C(N)=O)nc(-c2ccccc2)n1 (stereo unspecified)	nt	10%	-5%	5	13	15µM*
